Data as given in PubChem BioAssay.

Test: small-molecule microarray binders of probe aEGFR, primary screen, biochemical, biotinylated probe, 635/667 nm fluorescence (AID 1097);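 also: probe is a biotinylated anti-EGFR antibody binding compounds printed on slides; score combines fluorescence near 667 nm and signal to noise of each spot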
Conditions: higher = more signal

**Q.** With COC(=O)C(CC#Cc1ccc2c(c1)[C@]1(C(=O)N2)[C@H](C(=O)N2CCN(c3ncccn3)CC2)[C@H]2C(=O)O[C@H](c3ccccc3)[C@H](c3ccccc3)N2[C@@H]1c1ccc(OCCO)cc1)C(=O)OC as the molecule, how does the composite z-score read?
**A.** Its composite z-score is -0.0177.

**Q.** Which composite z-score does the source give for COCCOC(=O)N1C(=O)[C@@]2(c3cc(C#CC4=CCCCC4)ccc31)[C@H](c1ccccc1OCCO)N1[C@H](c3ccccc3)[C@H](c3ccccc3)OC(=O)[C@H]1[C@@H]2C(=O)N1CCCCCCC1 here?
**A.** Its composite z-score is 0.0961.

**Q.** For CCOC(=O)C[C@H]1[C@H](OC(=O)c2ccc(C(=O)c3ccccc3)cc2)[C@@H](NC(=O)Cc2ccc(OC)cc2)c2cc(OCCCO)ccc2N1C(=O)c1ccccc1, which composite z-score is on record?
**A.** The composite z-score was -0.0219.

**Q.** For C=CC[C@@]1(C(=O)N2CCOCC2)N=C(c2ccc(OCCCO)cc2)O[C@@H]1c1ccccc1CN=[N+]=[N-], which composite z-score is on record?
**A.** Its composite z-score is 0.776.

**Q.** With NC(=O)NCC#Cc1ccc2c(c1)[C@]1(C(=O)N2)[C@H](C(=O)NC[C@H](O)c2ccccc2)[C@H]2C(=O)O[C@H](c3ccccc3)[C@H](c3ccccc3)N2[C@@H]1c1ccc(OCCO)cc1 as the molecule, how does the composite z-score read?
**A.** Its composite z-score is -0.0078.

**Q.** For C=C(COC)/C(=C/C[C@H](OC(=O)c1ccncc1)c1ccccc1OCCO)c1cnc2ccccc2c1, which composite z-score is on record?
**A.** The composite z-score was 0.0024.

**Q.** For [N-]=[N+]=Nc1ccccc1C[C@]1(C(N)=O)N=C(c2ccc(OCCCO)cc2)O[C@H]1c1ccccc1N=[N+]=[N-], which composite z-score is on record?
**A.** Its composite z-score is 0.701.

**Q.** For CN1C(=O)C2C=CC(C(O)c3ccccn3)N(N(c3ccccc3)c3ccccc3)C2C1=O (centres undefined), which composite z-score is on record?
**A.** Its composite z-score is 0.0353.

**Q.** With NCCCCCCNC(=O)[C@@H]1C[C@@H]2C(=O)N[C@@H](CCCCN)C(=O)N2[C@@H]1c1cccc(OCCO)c1 as the molecule, how does the composite z-score read?
**A.** The composite z-score was 0.393.

**Q.** Which composite z-score does the source give for O=C1N(Cc2ccccc2)c2ccccc2[C@@H]2OC(c3ccc(OCCCO)cc3)=N[C@]12Cc1ccccc1 here?
**A.** The composite z-score was -0.0391.

**Q.** With CCCCCCCCCCC(O)C1C=CC2C(=O)N(C)C(=O)C2N1NC(=O)OC(C)(C)C (centres undefined) as the molecule, how does the composite z-score read?
**A.** The composite z-score was -0.128.

**Q.** With OCCCC1=CC(c2ccc(CN3CCCC3)cc2)N(Cc2sc3ccccc3c2Cl)CC1 (centres undefined) as the molecule, how does the composite z-score read?
**A.** Its composite z-score is 0.148.

**Q.** With [N-]=[N+]=Nc1ccccc1[C@@H]1OC(c2ccc(OCCCO)cc2)=N[C@]1(Cc1ccccc1)C(=O)NCC(O)CO (some centres undefined) as the molecule, how does the composite z-score read?
**A.** Its composite z-score is 0.206.

**Q.** For C=CCC(OC(C)=O)[C@@H]1[C@@H](N(Cc2cc3ccccc3o2)C(=O)c2ccc(-c3ccccc3)cc2)c2cc(OCCCO)ccc2N1C(=O)c1ccc2ccccc2c1 (some centres undefined), which composite z-score is on record?
**A.** The composite z-score was -0.0981.

**Q.** With Cc1cc(C)c(C(O)C2C=CC3C(=O)N(c4ccccc4)C(=O)C3N2Nc2ccc(C(C)C)cc2)c(C)c1 (centres undefined) as the molecule, how does the composite z-score read?
**A.** The composite z-score was -0.0172.

**Q.** Which composite z-score does the source give for COc1cc(OC)c(C(O)C2C=CC3C(=O)N(c4ccccc4)C(=O)C3N2Nc2ccccc2)cc1Br (centres undefined) here?
**A.** Its composite z-score is -0.0828.

**Q.** For CO[C@H]1O[C@H](CO)[C@@H](OC(=O)Nc2ccccc2-c2ccccc2)[C@H](OC(=O)Nc2ccc3c(c2)OCO3)[C@H]1OC(=O)Nc1ccc2c(c1)OCO2, which composite z-score is on record?
**A.** Its composite z-score is 0.0115.

**Q.** For CC1CC/C=C\[C@H]2OC34C=CCN(c5ccc(Cl)cc5)C(=O)[C@H]3N(CCCCCO)C(=O)[C@]4(C)C2C(=O)O1 (some centres undefined), which composite z-score is on record?
**A.** The composite z-score was -0.302.

**Q.** Which composite z-score does the source give for CC(C)N1C(=O)c2ccccc2[C@@H](C(=O)NC2CC2)[C@@H]1c1ccc(CO)cc1 here?
**A.** The composite z-score was -0.156.

**Q.** For COCCCNC(=O)[C@@]1(Cc2ccccc2CN=[N+]=[N-])N=C(c2ccc(OCCCO)cc2)O[C@H]1c1ccccc1, which composite z-score is on record?
**A.** The composite z-score was -0.0267.

**Q.** For COc1ccc([Si](C)(C)[C@@H]2[C@@H](CCO)O[C@]3(C(=O)N(Cc4ccc(N5CCCCC5=O)cc4)c4ccccc43)[C@H]2C)cc1, which composite z-score is on record?
**A.** The composite z-score was -0.0828.

**Q.** With C=C(/C(=C/C[C@@H](OC(C)=O)c1cccc(OCCO)c1)c1cc(C(=O)OC)ccc1OC)C(C)C as the molecule, how does the composite z-score read?
**A.** Its composite z-score is -0.0987.

**Q.** With C=C(COC)C(=O)CC[C@@H](OC(=O)c1cccnc1)c1ccc(OCCO)cc1 as the molecule, how does the composite z-score read?
**A.** Its composite z-score is 0.167.

**Q.** For CN(C)c1ccc(C(O)C2C=CC3C(=O)N(c4ccccc4)C(=O)C3N2Nc2ccc([N+](=O)[O-])cc2)cc1 (centres undefined), which composite z-score is on record?
**A.** Its composite z-score is -0.0234.

**Q.** For C=C[C@@H](COC(C)=O)N(C(=O)OC(C)(C)C)S(=O)(=O)c1ccc(Br)cc1, which composite z-score is on record?
**A.** The composite z-score was 0.0709.

**Q.** Which composite z-score does the source give for CCCC[C@@H](O)C1=C(COc2ccccc2)C[C@H]2C(=O)N(C)C(=O)[C@H]2[C@H]1CO here?
**A.** Its composite z-score is -0.225.

**Q.** Which composite z-score does the source give for COC(=O)c1ccc([C@H](NC(=O)c2ccco2)[C@]2(C)C[C@H]2C2CCCCC2)cc1 here?
**A.** Its composite z-score is -0.192.

**Q.** For COc1ccc(CN(C2=CC[C@@]3(C(N)=O)C(=O)C(Cl)=C(Cl)C(=O)[C@@]3(C#N)C2)S(=O)(=O)c2ccc(Br)cc2)cc1, which composite z-score is on record?
**A.** Its composite z-score is -0.111.

**Q.** Which composite z-score does the source give for COC(=O)c1cn(C[C@@H](Cc2ccccc2)NC(=O)N[C@H](CO)CCc2oc(C(C)=O)c(C(=O)OC)c2C(=O)OC)nn1 here?
**A.** Its composite z-score is 0.084.
